In PMC5540273 (PLoS ONE, 2017):

Legend:
Details in all cases: concentration: 1 μM, replicates: in singlicate; n = 1
[1] = test system: T1, PFTK1
T1 construct: gene CDK14

[2] = test system: PHKG1
[3] = test system: PHKG2
[4] = test system: PIK3C2B
[5] = test system: PIK3C2G
[6] = test system: PIK3CA
[7] = test system: PIK3CB
[8] = test system: PIK3CD
[9] = test system: PIK3CG
[10] = test system: T2, PIK4CB
T2 construct: gene PI4KB
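Further: KINOMEscan kinase panel screen.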

| Compound | %Inh [1] | %Inh [2] | %Inh [3] | %Inh [4] | %Inh [5] | %Inh [6] | %Inh [7] | %Inh [8] | %Inh [9] | %Inh [10] |
| --- | --- | --- | --- | --- | --- | --- | --- | --- | --- | --- |
| COC(=O)Nc1nc2cc(Oc3ccc(NC(=O)Nc4cc(F)ccc4F)cc3)ccc2[nH]1.Cl [GW701424] | 19% | 0% | 0% | 0% | 0% | 0% | 0% | 0% | 0% | 0% |
| CN(C1=C(c2ccccc2)C(=O)NC1=O)c1ccccc1 [SB-334860] | 21% | 0% | 0% | 0% | 3% | 0% | 25% | 7% | 10% | 13% |
| O=C1Cc2cc(Nc3nc(NCc4cccc(S(=O)(=O)C(F)(F)F)c4)ncc3C(F)(F)F)ccc2N1 | 0% | 3% | 0% | 0% | 0% | 0% | 0% | 13% | 8% | 4% |
| CC(C)Oc1ccc2c(-c3ccnc(Nc4ccc(N5CCN(C)CC5)cc4)n3)cnn2n1 [GW696155] | 55% | 51% | 84% | 0% | 0% | 0% | 21% | 45% | 30% | 33% |
| Cn1ccc2ncnc(Oc3ccc(NC(=O)Nc4ccncc4)c(Cl)c3)c21 | 0% | 0% | 5% | 16% | 43% | 11% | 0% | 26% | 26% | 0% |
| Cc1ccc(NC(=O)c2ccnc(N3CCN(C)CC3)c2)cc1-c1ccc(C(=O)NCC2CC2)cc1 [GW775604] | 0% | 0% | 0% | 0% | 0% | 0% | 0% | 0% | 0% | 0% |
| Cc1c2ccc(N(C)c3ccnc(Nc4cccc(S(N)(=O)=O)c4)n3)cc2nn1Cc1ccccc1.Cl.Cl [GW787226] | 27% | 0% | 0% | 5% | 0% | 0% | 0% | 0% | 0% | 0% |
| COc1ccc(Nc2ncc(C#N)c(Nc3ccccc3C(N)=O)n2)cc1N1CCN(C)CC1.Cl [GSK1558669] | 99.4% | 89% | 85% | 0% | 0% | 0% | 0% | 0% | 0% | 15% |
| Fc1ccc(-c2nn3c(OCC(F)(F)F)cccc3c2-c2ccncc2)cc1 [GW514784] | 3% | 0% | 0% | 0% | 0% | 0% | 0% | 30% | 0% | 0% |
| Fc1ccc(-c2ncn(CCCN3CCOCC3)c2-c2cccnc2)cc1 [SB-211743] | 0% | 3% | 0% | 0% | 0% | 10% | 0% | 0% | 0% | 17% |
| NCC(NC(=O)c1cc(-c2cn[nH]c2)c(-c2ccnc3[nH]ccc23)s1)c1ccccc1.O=C(O)C(F)(F)F.O=C(O)C(F)(F)F (stereo not shown) [GSK1325775] | 21% | 18% | 26% | 0% | 0% | 0% | 0% | 24% | 3% | 26% |
| N#Cc1c(N2CCOCC2)sc(-c2ccn[nH]2)c1-c1ccc(Cl)cc1 | 19% | 9% | 0% | 31% | 37% | 90% | 97% | 46% | 20% | 16% |
| CSc1ccc(-c2cc3ncnc(SCC(=O)O)c3s2)cc1 | 3% | 0% | 0% | 0% | 0% | 0% | 0% | 8% | 2% | 0% |
| CNc1ncnc2[nH]ncc12 [SKF-18355] | 0% | 0% | 0% | 3% | 0% | 1% | 0% | 0% | 5% | 17% |
| O=C1NC(=O)C(N2CCc3ccccc32)=C1c1cccc(Cl)c1 [SB-408010] | 5% | 0% | 0% | 0% | 0% | 0% | 33% | 9% | 0% | 5% |
| COc1ccc(S(=O)(=O)NC2CCN(c3cc(C)nc(Nc4cccc(C#N)c4)n3)CC2)cc1.O=C(O)C(F)(F)F [GSK1653539] | 11% | 0% | 9% | 12% | 0% | 6% | 100% | 0% | 33% | 0% |
